“And” between values parts separate entries of the source, which are not always exact repeats. Equal values may be shown once. In all, about 5,500 compounds went through this assay and about 2,000 (36%) were called active. About 18% were inconclusive and are not listed. Cut-off read from the data, not from the text of the source: active = normalized growth mostly below about 0.91 (no sharp cut-off); inconclusive = no clear call, values can overlap the other calls; inactive = mostly above about 0.92. This is one part of the list.
Experiment: chemical genetic growth profiling, strain panel (AID 1159580);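 note: tested at 20 µM; growth read once vehicle control cultures reached saturation at 30 °C; 1 = growth at the plate median or of vehicle wells; lower values mean less growth of the strain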
Details: S. cerevisiae deletion strains, growth OD

Measured: normalized growth

Oc1ccc(Cl)cc1Cc1cc(Cl)ccc1O
active: locus YAL013W, strain DEP1, active compounds read low 0.0573 | locus YAL021C, strain ccr4, active compounds read low 0.0695 | locus YAL026C, strain drs2, active compounds read low 0.0747 | locus YAL030W, strain snc1, active compounds read low 0.0569 | locus YBL061C, strain skt5, active compounds read low 0.0645 | locus YBR009C, strain hhf1, active compounds read low 0.0651 | locus YBR021W, strain FUR4, active compounds read low 0.253 | locus YBR023C, strain chs3, active compounds read low 0.07 | locus YBR171W, strain sec66, active compounds read low 0.124 | locus YBR229C, strain ROT2, active compounds read low 0.0685 | locus YBR231C, strain swc5, active compounds read low 0.0629 | locus YBR279W, strain paf1, active compounds read low 0.0982 | locus YCL011C, strain gbp2, active compounds read low 0.0575 | locus YCL016C, strain dcc1, active compounds read low 0.0745 | locus YCL029C, strain bik1, active compounds read low 0.0624 | locus YCL061C, strain MRC1, active compounds read low 0.107 | locus YCL069W, strain vba3, active compounds read low 0.0848 | locus YCR088W, strain abp1, active compounds read low 0.0882 | locus YDL005C, strain med2, active compounds read low 0.0747 | locus YDL035C, strain GPR1, active compounds read low 0.0712 | locus YDL040C, strain nat1, active compounds read low 0.0791 | locus YDL074C, strain BRE1, active compounds read low 0.092 | locus YDL101C, strain DUN1, active compounds read low 0.0631 | locus YDL134C, strain PPH21, active compounds read low 0.0596 | locus YDL185W, strain tfp1, active compounds read low 0.0573 | locus YDL192W, strain arf1, active compounds read low 0.0725 | locus YDR001C, strain nth1, active compounds read low 0.107 | locus YDR069C, strain doa4, active compounds read low 0.0709 | locus YDR101C, strain arx1, active compounds read low 0.0668 | locus YDR137W, strain rgp1, active compounds read low 0.0823 | locus YDR150W, strain NUM1, active compounds read low 0.141 | locus YDR159W, strain sac3, active compounds read low 0.0887 | locus YDR162C, strain NBP2, active compounds read low 0.0492 | locus YDR195W, strain ref2 0.12 | locus YDR297W, strain sur2, active compounds read low 0.0586 | locus YDR318W, strain mcm21, active compounds read low 0.0649 | locus YDR334W, strain swr1, active compounds read low 0.0861 | locus YDR335W, strain msn5, active compounds read low 0.0832 | locus YDR388W, active compounds read low 0.0554 | locus YDR392W, strain spt3, active compounds read low 0.0992 | locus YDR502C, strain sam2, active compounds read low 0.0624 | locus YEL003W, strain gim4, active compounds read low 0.0565 | locus YEL037C, strain rad23, active compounds read low 0.271 | locus YEL061C, strain CIN8 (second series), active compounds read low 0.0757 | locus YEL061C, strain CIN8, active compounds read low 0.0536 | locus YER015W, strain faa2, active compounds read low 0.0622 | locus YER016W, strain bim1, active compounds read low 0.0644 | locus YER110C, active compounds read low 0.0746 | locus YER111C, strain swi4, active compounds read low 0.0777 | locus YER155C, strain BEM2 (second series), active compounds read low 0.109 | locus YER155C, strain BEM2, active compounds read low 0.0649 | locus YER167W, strain BCK2, active compounds read low 0.0527 | locus YFR010W, strain ubp6, active compounds read low 0.185 | locus YGL078C, strain dbp3, active compounds read low 0.0765 | locus YGL086W, strain mad1, active compounds read low 0.0581 | locus YGL167C, strain pmr1, active compounds read low 0.0782 | locus YGL173C, strain kem1, active compounds read low 0.101 | locus YGL227W, strain vid30, active compounds read low 0.0709 | locus YGL240W, strain doc1, active compounds read low 0.08 | locus YGL248W, strain PDE1, active compounds read low 0.0764 | locus YGL253W, strain hxk2, active compounds read low 0.0817 | locus YGR078C, strain PAC10, active compounds read low 0.0754 | locus YGR135W, strain pre9, active compounds read low 0.0765 | locus YGR229C, strain SMI1, active compounds read low 0.0636 | locus YGR252W, strain gcn5, active compounds read low 0.146 | locus YHR013C, strain ard1, active compounds read low 0.109 | locus YHR027C, strain rpn1, active compounds read low 0.0641 | locus YHR030C, strain SLT2, active compounds read low 0.0512 and 0.0939 | locus YHR079C, strain IRE1 (second series), active compounds read low 0.0561 | locus YHR079C, strain IRE1, active compounds read low 0.102 | locus YHR094C, strain hxt1, active compounds read low 0.0607 | locus YHR129C, strain ARP1, active compounds read low 0.0651 | locus YHR142W, strain chs7, active compounds read low 0.0876 | locus YHR200W, strain rpn10, active compounds read low 0.0673 | locus YIL066C, strain RNR3, active compounds read low 0.0647 | locus YIL073C, strain SPO22, active compounds read low 0.114 | locus YIL125W, strain kgd1, active compounds read low 0.0642 | locus YIR030C, strain dcg1, active compounds read low 0.0657 | locus YJL092W, strain hpr5, active compounds read low 0.111 | locus YJL095W, strain BCK1 (second series), active compounds read low 0.057 | locus YJL095W, strain BCK1, active compounds read low 0.0553 and 0.0954 | locus YJL115W, strain asf1, active compounds read low 0.201 | locus YJL129C, strain trk1, active compounds read low 0.0878 | locus YJL134W, strain LCB3, active compounds read low 0.0583 | locus YJL154C, strain vps35, active compounds read low 0.0851 | locus YJL164C, strain tpk1, active compounds read low 0.0647 | locus YJL166W, strain qcr8, active compounds read low 0.0615 | locus YJL168C, strain set2, active compounds read low 0.0792 | locus YJL187C, strain SWE1 (second series), active compounds read low 0.0719 | locus YJL187C, strain SWE1, active compounds read low 0.0599 | locus YJR043C, strain POL32, active compounds read low 0.0779 | locus YJR066W, strain TOR1, active compounds read low -0.000659

Reference: PubChem BioAssay AID1159580 (chemical genetic matrix, 2015)
